# Experimental data published in PubChem BioAssay (NCATS).
# Inconclusive results are not listed. Calls of active or inactive are those of the source. Unless noted, the call rests on the fitted dose curve.
# Tests used:
# [1] = qHTS for Inhibitors of the Functional Ribonucleoprotein Complex (vRNP) of Lassa (LASV) Arenavirus: LASV Primary Screen - GLuc reporter signal (AID 1347082; calls by dose curve; tested in HEK293 reporter line; further: series mostly up to about 57 µM; nearly all actives have a fitted effect of over 60% in size)
# [2] = qHTS for Inhibitors of the Functional Ribonucleoprotein Complex (vRNP) of Lassa (LASV) Arenavirus: Viability assay - alamar blue signal for LASV Primary Screen (AID 1347083; calls by dose curve; tested in HEK293 reporter line; further: nearly all actives have a fitted effect of over 80% in size; further: potency means the concentration at half of the fitted maximal effect)
# [3] = target: Nucleoprotein (Lymphocytic choriomeningitis virus (strain Armstrong)) (UniProt P09992); test: qHTS for Inhibitors of the Functional Ribonucleoprotein Complex (vRNP) of Lymphocytic Choriomeningitis Arenaviruses (LCMV): LCMV Primary Screen - GLuc reporter signal (AID 1347086); further: nearly all actives have a fitted effect of over 70% in size; further: potency means the concentration at half of the fitted maximal effect
# [4] = qHTS for Inhibitors of the Functional Ribonucleoprotein Complex (vRNP) of Lymphocytic Choriomeningitis Arenaviruses (LCMV): Viability assay - alamar blue signal for LCMV Primary Screen (AID 1347085; calls by dose curve; tested in HEK293 reporter line; further: nearly all actives have a fitted effect of over 80% in size; further: potency means the concentration at half of the fitted maximal effect)
# [5] = qHTS of pediatric cancer cell lines to identify multiple opportunities for drug repurposing: Primary screen for TC32 cells (AID 1347089; active means well fitted curve in the direction sought with a large enough effect; an effect the other way counts as inactive or inconclusive; further: nearly all actives have a fitted effect of over 60% in size)
# Outline: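 A viability screen of TC32 cells was run over 48 h, with primary MIPE doses spanning 0.78 nM–46 µM and NPC doses 0.59 nM–46 µM. ATP luminescence (CellTiter-Glo) served as the read-out.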
# [6] = qHTS of pediatric cancer cell lines to identify multiple opportunities for drug repurposing: Primary screen for DAOY cells (AID 1347090; active means well fitted curve in the direction sought with a large enough effect; an effect the other way counts as inactive or inconclusive; further: nearly all actives have a fitted effect of over 55% in size; further: potency means the concentration at half of the fitted maximal effect)
# Outline: (§1)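 Eight- or eleven-point concentration series, 48 h treatment at 37 degrees C in growth media; readout CellTiter-Glo luminescence. Potency and efficacy were taken from the concentration-response curves.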
# [7] = qHTS of pediatric cancer cell lines to identify multiple opportunities for drug repurposing: Primary screen for SJ-GBM2 cells (AID 1347091; active means well fitted curve in the direction sought with a large enough effect; an effect the other way counts as inactive or inconclusive; further: potency means the concentration at half of the fitted maximal effect)
# Outline: as §1
# [8] = qHTS of pediatric cancer cell lines to identify multiple opportunities for drug repurposing: Primary screen for A673 cells (AID 1347092; active means well fitted curve in the direction sought with a large enough effect; an effect the other way counts as inactive or inconclusive; further: potency means the concentration at half of the fitted maximal effect; nearly all actives have a fitted effect of over 45% in size)
# Outline: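 Titration-based qHTS on A673 cells: MIPE compounds spanned 11 points (0.78 nM to 46 µM final), NPC compounds 8 points (0.59 nM to 46 µM final). Viability after 48 h was measured by ATP luminescence.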
# Chain of Nucleoprotein (Lymphocytic choriomeningitis virus (strain Armstrong)) (P09992 whole entry, looked up): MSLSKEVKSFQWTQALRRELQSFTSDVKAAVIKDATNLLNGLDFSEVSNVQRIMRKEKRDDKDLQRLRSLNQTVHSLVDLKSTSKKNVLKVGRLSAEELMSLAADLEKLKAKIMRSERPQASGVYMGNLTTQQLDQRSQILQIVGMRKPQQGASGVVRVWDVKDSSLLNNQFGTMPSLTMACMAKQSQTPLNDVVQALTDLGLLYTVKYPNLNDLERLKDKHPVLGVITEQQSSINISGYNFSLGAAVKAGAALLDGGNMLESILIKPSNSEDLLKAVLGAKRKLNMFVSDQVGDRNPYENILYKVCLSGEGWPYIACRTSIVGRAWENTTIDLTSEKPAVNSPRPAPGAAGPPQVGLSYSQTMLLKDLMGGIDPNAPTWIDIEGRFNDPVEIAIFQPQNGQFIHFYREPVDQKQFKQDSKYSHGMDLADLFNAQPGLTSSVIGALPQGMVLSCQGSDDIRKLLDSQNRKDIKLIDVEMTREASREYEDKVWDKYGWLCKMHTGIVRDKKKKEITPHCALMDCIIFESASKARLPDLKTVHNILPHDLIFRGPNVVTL
smiles,measurement,setting,value
CC[C@H](CO)Nc1nc(NCc2ccccc2)c2ncn(C(C)C)c2n1,Potency,[1],inactive
same,Potency,[2],15.3 µM (active)
same,Potency,[3],inactive
CC(=O)Nc1sc2c(c1-c1nc3ccccc3s1)CNC2,Potency,[1],inactive
same,Potency,[2],0.0054 µM (active)
same,Potency,[3],0.0027 µM (active)
Cn1cc(-c2ccc3nnc(Sc4ccc5ncccc5c4)n3n2)cn1,Potency,[1],inactive
same,Potency,[2],inactive
same,Potency,[3],inactive
O=C1C(CCC(O)c2ccc(F)cc2)C(c2ccc(O)cc2)N1c1ccc(F)cc1 (stereo unspecified),Potency,[1],inactive
same,Potency,[2],inactive
same,Potency,[4],inactive
same,Potency,[3],inactive
C=C[C@@H]1CN2CCC1C[C@H]2[C@H](O)c1ccnc2ccccc12 (stereo partly specified),Potency,[5],inactive
same,Potency,[6],inactive
COC[C@H]1OC(=O)c2coc3c2[C@@]1(C)C1=C(C3=O)[C@@H]2CC[C@H](O)[C@@]2(C)C[C@@H]1OC(C)=O,Potency,[5],inactive
same,Potency,[6],14.8 µM (active)
same,Potency,[7],0.469 µM (active)
same,Potency,[8],9.35 µM (active)
Cc1ccc(C(=O)N(CCCN)[C@@H](c2nc3cc(Cl)ccc3c(=O)n2Cc2ccccc2)C(C)C)cc1,Potency,[2],inactive
Cc1nc2cnc3ccc(C#Cc4cccnc4)cc3c2n1-c1ccc(C(C)(C)C#N)cc1,Potency,[2],0.0432 µM (active)
same,Potency,[4],0.109 µM (active)
same,Potency,[3],0.109 µM (active)
CCCS(=O)(=O)Nc1ccc(F)c(C(=O)c2c[nH]c3ncc(Cl)cc23)c1F,Potency,[2],12.2 µM (active)
same,Potency,[4],2.73 µM (active)
C[C@]1(CO)CN(c2cc(C(=O)Nc3ccc4c(c3)-c3c(c(C(N)=O)nn3-c3ccc(F)cc3)CC4)c(Cl)cn2)C[C@@]1(C)CO,Potency,[2],1.72 µM (active)
same,Potency,[4],1.37 µM (active)
CCOc1cc(N2CCC(O)CC2)ccc1Nc1ncc2c(n1)N(C)c1ccccc1C(=O)N2C,Potency,[2],7.69 µM (active)
same,Potency,[4],6.85 µM (active)
same,Potency,[3],3.43 µM (active)
CCCCc1nc2cc(C=CC(=O)NO)ccc2n1CCN(CC)CC,Potency,[2],6.85 µM (active)
same,Potency,[4],7.69 µM (active)
CC(C)CC(=O)Nc1n[nH]c2c1CN(C(=O)C1CCN(C)CC1)C2(C)C,Potency,[2],inactive
same,Potency,[4],inactive
same,Potency,[3],inactive
C#Cc1cccc(Nc2ncnc3cc(OC)c(OCCCCCCC(=O)NO)cc23)c1,Potency,[2],3.43 µM (active)
Nc1ccccc1NC(=O)c1ccc(CNC(=O)OCc2cccnc2)cc1,Potency,[2],12.2 µM (active)
CN(c1ncccc1CNc1nc(Nc2ccc3c(c2)CC(=O)N3)ncc1C(F)(F)F)S(C)(=O)=O,Potency,[2],24.3 µM (active)
same,Potency,[4],34.3 µM (active)
CN(C)CCCNC(=O)c1ccc(-c2cc(O)c3ncccc3c2)cc1,Potency,[2],38.5 µM (active)
same,Potency,[4],19.3 µM (active)
O=C(c1ccc(Nc2nccc(-c3cc4ccccc4s3)n2)cc1)N1CCC(N2CCCC2)CC1,Potency,[2],21.7 µM (active)
CC1(O)CC(c2nc(-c3ccc4ccc(-c5ccccc5)nc4c3)c3c(N)nccn23)C1 (stereo unspecified),Potency,[2],5.44 µM (active)
same,Potency,[4],3.85 µM (active)
CN1CCN(c2cc(C(=O)Nc3ccc4c(c3)-c3c(c(C(N)=O)nn3-c3ccc(F)cc3)CC4)c(Cl)cn2)CC1,Potency,[2],2.73 µM (active)
O=C(C=Cc1cccc(S(=O)(=O)Nc2ccccc2)c1)NO,Potency,[2],25 µM (active)
same,Potency,[4],39.5 µM (active)
same,Potency,[3],inactive
Cc1cc(Nc2cc(N3CCN(C)CC3)nc(Sc3ccc(NC(=O)C4CC4)cc3)n2)n[nH]1,Potency,[2],19.3 µM (active)
same,Potency,[4],38.5 µM (active)
COc1ccc2c3n(c(=NC(=O)c4cccnc4)nc2c1OC)CCN3,Potency,[2],1.53 µM (active)
same,Potency,[4],0.968 µM (active)
same,Potency,[3],0.769 µM (active)
CCc1cncnc1N1CCN(Cc2nc3ccc(C(F)(F)F)cc3[nH]2)CC1,Potency,[2],inactive
same,Potency,[4],inactive
CC(C)[C@H](CO)Nc1nc(Nc2ccc(C(=O)O)c(Cl)c2)c2ncn(C(C)C)c2n1,Potency,[2],0.217 µM (active)
same,Potency,[4],3.85 µM (active)
same,Potency,[3],inactive
CC=C1NC(=O)[C@H]2CSSCCC=C[C@H](CC(=O)N[C@H](C(C)C)C(=O)N2)OC(=O)[C@H](C(C)C)NC1=O,Potency,[2],0.0968 µM (active)
same,Potency,[4],0.0968 µM (active)
COC(=O)Nc1ccc(-c2nc(N3CCOCC3)c3cnn(C4CCN(C(=O)OC)CC4)c3n2)cc1,Potency,[2],inactive
same,Potency,[4],inactive
same,Potency,[3],inactive
Cc1cc(Nc2cc(N3CCN(C)CC3)nc(C=Cc3ccccc3)n2)n[nH]1,Potency,[2],8.85 µM (active)
same,Potency,[4],31.4 µM (active)
CC(C)c1ccc(Cn2ccc3c4c(N)nc(NC5CC5)nc4ccc32)cc1,Potency,[2],7.69 µM (active)
same,Potency,[4],7.69 µM (active)
O=C(NCCCNc1nc(Nc2cccc(NC(=O)N3CCCC3)c2)ncc1I)c1cccs1,Potency,[2],3.85 µM (active)
same,Potency,[4],34.3 µM (active)
same,Potency,[3],inactive
CCn1c(-c2nonc2N)nc2c(C#CC(C)(C)O)ncc(OC[C@H]3CCCNC3)c21,Potency,[2],0.0611 µM (active)
same,Potency,[4],0.153 µM (active)
CC[C@H](Nc1ncnc2nc[nH]c12)c1nc2cccc(F)c2c(=O)n1-c1ccccc1,Potency,[2],24.3 µM (active)
O=C1C(Cl)=C(NCCN2CCOCC2)C(=O)c2ncccc21,Potency,[2],34.3 µM (active)
COc1cccc2cc(-c3nc(C4CCC(C(=O)O)CC4)n4ncnc(N)c34)[nH]c12 (stereo unspecified),Potency,[2],0.611 µM (active)
same,Potency,[4],1.72 µM (active)
same,Potency,[3],3.06 µM (active)
Cc1[nH]c2ccccc2c1CCNCc1ccc(C=CC(=O)NO)cc1,Potency,[2],0.863 µM (active)
same,Potency,[4],0.863 µM (active)
COc1cc(=C2C=c3ccccc3=N2)[nH]c1=Cc1[nH]c(C)cc1C,Potency,[2],21.7 µM (active)
same,Potency,[4],21.7 µM (active)
CC(C)[C@H](C(=O)Nc1ccc(C(=O)NO)cc1)c1ccccc1,Potency,[2],5.44 µM (active)
same,Potency,[4],6.85 µM (active)
Cc1ccc(C(=O)Nc2ccc(CN3CCN(C)CC3)c(C(F)(F)F)c2)cc1C#Cc1cnc2cccnn12,Potency,[2],1.22 µM (active)
same,Potency,[4],3.43 µM (active)
CC(C)(C)OC(=O)Nc1ccc(-c2cc(C(=O)NCCCCCCC(=O)NO)no2)cc1,Potency,[2],17.2 µM (active)
same,Potency,[4],19.3 µM (active)
CC[C@@H]1C(=O)N(C)c2cnc(Nc3ccc(C(=O)NC4CCC(N5CCN(CC6CC6)CC5)CC4)cc3OC)nc2N1C(C)C (stereo partly specified),Potency,[2],0.0968 µM (active)
same,Potency,[4],0.0968 µM (active)
Nc1ccc(C(=O)c2cc3c(ccc4ccccc43)[nH]2)cc1,Potency,[2],17.2 µM (active)
COc1cc2c(Oc3ccc(NC(=O)C4(C(=O)Nc5ccc(F)cc5)CC4)cc3F)ccnc2cc1OCCCN1CCOCC1,Potency,[2],21.7 µM (active)
same,Potency,[4],21.7 µM (active)
Nc1nc(Nc2ccc(S(N)(=O)=O)cc2)nn1C(=O)c1c(F)cccc1F,Potency,[2],24.3 µM (active)
Cc1cccc(Nc2nc(N[C@@H]3CCCC[C@H]3N)ncc2C(N)=O)c1,Potency,[2],4.85 µM (active)
same,Potency,[4],inactive
same,Potency,[3],inactive
Cc1cccc(C=NNc2cc(N3CCOCC3)nc(OCCc3ccccn3)n2)c1,Potency,[2],1.93 µM (active)
same,Potency,[4],1.37 µM (active)
CCCCCCCCCCCCCCCC[N+](C)(C)C,Potency,[6],13.3 µM (active)
CN1[C@H]2CC(O)C[C@H]1[C@H]1O[C@H]12 (stereo partly specified),Potency,[7],9.35 µM (active)
Cc1c(C(=O)Nc2cccc(C(F)(F)F)c2)cc(-c2ccccc2)n1CCCN1CCOCC1,Potency,[7],18.7 µM (active)
